Laboratory results taken from PubChem BioAssay (NCI).
Where “and” joins values, the source holds several entries; their conditions need not be identical. Equal values may be shown once. Compounds without any hit were thinned out: in the full panel of roughly 79,000, 15% have a hit. Unmarked numbers belong to inactive results. Calls of active or inactive are those of the source. Rule as the data show it: active = growth inhibition above about 70%; inactive = the rest.

Assays:
[1] = NCI Yeast Anticancer Drug Screen. Data for the rad50 strain (AID 155);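 also: 0% = growth of vehicle-only cultures of the same strain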; settings: S. cerevisiae rad50 strain growth inhibition, active compounds read high; at 50.0 µM unless noted
Summary of the method: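 Genetically altered yeast (DNA repair pathway); compound treatment; growth inhibition vs vehicle ctrl.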

[2] = NCI Yeast Anticancer Drug Screen. Data for the mec2-1 strain (AID 157); settings: S. cerevisiae mec2-1 strain, active compounds read high; at 50.0 µM unless noted
Summary of the method: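 Strain: mec2-1 (DNA repair/cell cycle alteration). Compound exposure, then growth measured; inhibition expressed relative to vehicle.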

[3] = NCI Yeast Anticancer Drug Screen. Data for the sgs1 mgt1 strain (AID 161);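 also: 0% = growth of cultures given vehicle only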; settings: S. cerevisiae sgs1 mgt1 strain, active compounds read high; at 50.0 µM unless noted
Summary of the method: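 Read-out: growth inhibition vs vehicle controls. Cells: mutant yeast strain deficient in DNA damage repair.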

[4] = NCI Yeast Anticancer Drug Screen. Data for the cln2 rad14 strain (AID 165);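 also: 0% = growth equal to vehicle treated cultures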; settings: S. cerevisiae cln2 rad14 strain, active compounds read high; at 50.0 µM unless noted
Summary of the method: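 Compounds are applied to the cln2 rad14 yeast strain, and growth is then compared with that of vehicle-treated cultures to give inhibition.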

[5] = NCI Yeast Anticancer Drug Screen. Data for the bub3 strain (AID 167); settings: S. cerevisiae bub3 mutant strain, active compounds read high; at 50.0 µM unless noted
Summary of the method: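 Yeast carrying a defined mutation is treated with each compound, and growth is compared with that of vehicle-exposed cells to give inhibition.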

[6] = NCI Yeast Anticancer Drug Screen. Data for the mlh1 rad18 strain (AID 175); settings: S. cerevisiae mlh1 rad18 strain growth inhibition, active compounds read high; at 50.0 µM unless noted
Summary of the method: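 Read-out is yeast growth inhibition, calculated against vehicle-only controls. The compound was applied to a strain engineered with DNA damage repair alterations.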

SMILES | growth inhibition [1] | growth inhibition [2] | growth inhibition [3] | growth inhibition [4] | growth inhibition [5] | growth inhibition [6]
Cc1ccc(C(CC(=O)C(C)(C)CN2CCCCC2)SCCS(=O)(=O)O)cc1 (stereo not given) | 7.5% | -7.95% | 11.1% | 9.4% | 4.3% | 20%
CCOC(=O)C1CC2OC2CC1C(=O)OCC (stereo not given) | 0.55% | -36.9% | -15.2% | 12.4% | -1.9% | -33.2%
COc1cccc(/C=C/C(C)=N/NC(N)=O)c1 | 6.5% | 0.25% | 5.5% | -7.1% | 6.35% | 8.65%
NC1CCC(C(=O)O)CC1 (stereo not given) | -3% and -3.15% | 0.95% and 15.9% | -3.5% and 4.4% | -52% and 57% | 6.15% and 61.3% | -7.65% and 28.4%
O=C(O)/C=C/c1ccc(OS(=O)(=O)O)cc1 | -12.6% | -31.4% | -14.9% | 7.8% | -9.8% | -7.4%
CC(C)c1cccc(C(C)C)c1NC(=O)C(=O)Cc1nc2ccc([N+](=O)[O-])cc2[nH]c1=O | 26.6% | 19.6% | 34.6% | 25.3% | 24.6% | 40.8%
CCN(CC)C(=O)C1CCN(CCOc2ccccc2)CC1 | -14.2% | 13.2% | 1.55% | -10% | -0.25% | -26%
O=C(O)CN(CCO)CCN(CC(=O)O)CC(=O)O.[Fe+2] | 6% | -32% | -18.5% | 18.6% | -14.5% | 2.25%
CN(Cc1ccccc1)c1cc(=O)n(C)c(=O)[nH]1 | 7.3% | 15.8% | 35.8% | 14% | 25.6% | -6.8%
COc1ccc(N=C2C(=Nc3ccc(OC)cc3)N(c3ccccc3)C(=S)N2N=C=C2Sc3ccccc3N2C)cc1 | -13.2% | -24% | -18.4% | -8.3% | -4.05% | -32%
CCCCCC(=O)CC(=O)C(CC)CC | 16.4% | 12.9% | -1.55% | 1.35% | 6.5% | 12.9%
O=C(CCC(=O)Nc1ccccc1C(F)(F)F)N/N=C1\C(=N\NC(=O)CCC(=O)Nc2ccccc2C(F)(F)F)C(c2ccc3c(c2)OCO3)Oc2ccccc21 (stereo not given) | 19.4% | 3.4% | 1.15% | -11% | -5.05% | 4.55%
CCN(CC)c1ccc2cc(C(=O)Nc3ccccc3)c(=N)oc2c1 | 15.5% | 5.45% | 1.8% | 13.7% | -20.2% | -39.1%
Cc1ccc2nc(-c3ccc(NC(=O)c4ccc(N)cc4)c(S(=O)(=O)O)c3)sc2c1 | 1.9% | 4.7% | -25.9% | -22% | -16.4% | -8.85%
O=C(c1ccccc1)c1ccc2c(c1)N=C(c1ccc(Cl)c(Cl)c1)CC(c1ccc3ccccc3c1)N2 (stereo not given) | 22.2% | 15.4% | -7% | -33.5% | -3.6% | 16.6%
Cc1cc(Cl)ccc1NC(=O)C1C(=O)N(c2ccc(Cl)cc2C)C(=O)/C1=N\N (stereo not given) | 0.65% | -31.4% | 10.4% | -18.9% | -9.1% | 9.7%
CC(C(C#N)C(N)=O)C(C#N)C(N)=O (stereo not given) | 10.2% | 12.4% | 5.5% | -4.4% | -23.9% | 14.7%
Nc1nc2cc(F)ccc2o1 | 1.05% | -26.1% | -9.7% | -20.1% | -21.6% | -15.2%
Cc1cnc2ccccc2n1 (tested in a mixture with another compound) | -1.5% | 4.35% | -5.25% | 8% | -2.1% | 24.8%
O=C(Nc1cc(Cl)c(Cl)cc1Cl)C(=O)C(C(=O)c1ccc(Cl)c(Cl)c1)C1OC(=O)c2ccccc21 (stereo not given) | 19.4% | 8.55% | 0.55% | 27% | 4.05% | 22.6%

SMILES | growth inhibition [1] | growth inhibition [2] | growth inhibition [3] | growth inhibition [4] | growth inhibition [5] | growth inhibition [6]
COc1c(OC2OC(CO)C(O)C(O)C2O)cc2c(c1OC)-c1ccc(OC)c(=O)cc1[C@@H](NC(C)=O)CC2 (stereo not given in full) | -4.2% | 9.6% | 3.8% | 3.65% | -0.1% | 8.05%
O=C(C1=CCCCC1)c1ccc(-c2ccccc2)cc1 | -4.25% | 11.2% | 2.25% | -14.6% | -6.15% | 4.65%
CCN(CC)C/C(C)=C(/c1ccccc1)c1ccccc1S(N)(=O)=O | 5.8% | 4.15% | -1.5% | -30.6% | 1.15% | 9.65%
N/C1=C/C(=O)NC(=O)c2c(c3ccccc3oc2=O)C1 | -5.7% | 0.9% | 8.5% | 5% | 7.3% | -29.6%
COC(C(=O)NN)c1ccccc1 (stereo not given) | -25.1% | -60.5% | -59.8% | -43.5% | -35.5% | -35.8%
O=[N+]([O-])c1ccccc1N1CCCCC1 | 23.9% | 7.05% | 14.9% | 25.6% | -4.05% | 27.2%
C=CCOC(=O)NC(CC(C)C)C(=O)NCC(N)=O (stereo not given) | -10.4% | 1.9% | -4.3% | -10.9% | -45.5% | -28%
NCCSS(=O)(=O)O | 3.25% | 4.45% | -17.7% | -41.5% | 0.45% | -24.9%
CSC(SC)c1cc(C)no1 | -11.3% | 12.2% | -7.45% | 34.6% | -10.2% | -9.15%
CC1(C)CC(O)CC(C)(C)N1 | 2.9% | -8.7% | -1.6% | -2.6% | -1% | 1.9%
CCCC(=O)OC1CC(n2cc(F)c(=O)[nH]c2=O)OC1CO (stereo not given) | 8.6% | 0.45% | 11.6% | 2.55% | 7.85% | -28.6%
NC(=S)N/N=C1\CCCc2ccccc21 | 60.8% | 21.2% | 42.3% | 41.9% | 7.15% | 52.8%
O=C(O)c1ccccc1Br | 1.1% | 5.4% | -13.6% | -6.95% | -17.4% | -3.35%
Nc1ccccc1NC(=O)C(F)(F)C(F)(F)C(F)(F)C(=O)Nc1ccccc1N | 3.15% | -6.25% | -14.6% | -12.3% | 28.6% | -16.6%
O=C1CSC(c2ccccc2Cl)N1N1C(=O)CSC1c1ccccc1Cl (stereo not given) | 32.4% | 19.2% | 28.1% | 27.5% | 24.3% | 28.1%
C=CCC(C)(O)CCC(C)(O)CC=C (stereo not given) | -1.95% | -14.6% | -8.3% | 1.2% | 0.95% | 8.2%
CN(C)C(=S)Oc1c([N+](=O)[O-])cc([N+](=O)[O-])cc1C(C)(C)C | 94% (active) | 89.9% (active) | 93.8% (active) | 78% (active) | 92.6% (active) | 95% (active)
CCSc1nc2n(c(=S)n1)CCN2C | 15.4% | -3.5% | 13.8% | 6.5% | 22.6% | 18.2%
N=C(N)CCNC(=O)C1CCC(N)=N1 (stereo not given) | -4.85% | -17.8% | -13.9% | 56.4% | -28.1% | -13.6%
O=C1NC(=O)c2c(O)cccc21 | 38.5% | 23.6% | 21.1% | 18.2% | 13.4% | 27.9%
